# Data reported in the supplement of paper PMC10849652.
# The full data set covers some 8,800 targets. This sample favours those with a hit. About 0.5% of all pairs of compound and target were hits. A number with no mark means an inactive call.
# What was measured:
# Experiment in all cases: log2 fold change, soluble protein after heating vs DMSO (PISA); higher = thermal stabilisation; K562 lysate, 10 uM; active = over 0.2 and 3.5 SD of the protein, either way, in both replicates (recomputed)
# lapatinib = compound: CS(=O)(=O)CCNCc1ccc(-c2ccc3ncnc(Nc4ccc(OCc5cccc(F)c5)c(Cl)c4)c3c2)o1 [lapatinib]
# Procedure, shortened: (§1)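 Following dounce homogenisation of K562 pellets in PBS pH 7.4 with 1 mM MgCl2, crude extract at 1 mg/mL protein was incubated for 30 min with 10 μM compound. Aliquots were then heated for 3 min over 48°C-58°C and pooled, NP-40 was added to 0.5% at 4°C, and soluble protein was recovered as the supernatant at 21,000xg for 90 min. Channel-sum-equalised TMTpro 16plex LC-MS/MS quantified this protein. Each value, from duplicates, is a log-two fold change in thermal stability relative to solvent controls.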
# pictilisib = compound: CS(=O)(=O)N1CCN(Cc2cc3nc(-c4cccc5[nH]ncc45)nc(N4CCOCC4)c3s2)CC1 [pictilisib]
# Procedure, shortened: as §1
# crizotinib = compound: C[C@@H](Oc1cc(-c2cnn(C3CCNCC3)c2)cnc1N)c1c(Cl)ccc(F)c1Cl [crizotinib]
# Procedure, shortened: as §1
# [1] = compound: C[C@H](C1=CC=C(C=C1)C(=O)NC2=C3C=CNC3=NC=C2)N
# Procedure, shortened: as §1
# duvelisib = compound: C[C@H](Nc1ncnc2nc[nH]c12)c1cc2cccc(Cl)c2c(=O)n1-c1ccccc1 [duvelisib]
# Procedure, shortened: as §1
# gandotinib = compound: Cc1cc(Nc2cc(CN3CCOCC3)c3nc(C)c(Cc4ccc(Cl)cc4F)n3n2)n[nH]1 [gandotinib]
# Procedure, shortened: as §1
# tozasertib = compound: Cc1cc(Nc2cc(N3CCN(C)CC3)nc(Sc3ccc(NC(=O)C4CC4)cc3)n2)n[nH]1 [tozasertib]
# Procedure, shortened: as §1
# doramapimod = compound: Cc1ccc(-n2nc(C(C)(C)C)cc2NC(=O)Nc2ccc(OCCN3CCOCC3)c3ccccc23)cc1 [doramapimod]
# Procedure, shortened: as §1
# bafetinib = compound: Cc1ccc(NC(=O)c2ccc(CN3CC[C@H](N(C)C)C3)c(C(F)(F)F)c2)cc1Nc1nccc(-c2cncnc2)n1 [bafetinib]
# Procedure, shortened: as §1
# [2] = compound: Cc1cccc(CC(=O)N2CCc3c2ccc(-c2cn(C)c4ncnc(N)c24)c3F)n1
# Procedure, shortened: as §1
# UniProt Q9NZM4, sequence (Q9NZM4 whole entry, looked up): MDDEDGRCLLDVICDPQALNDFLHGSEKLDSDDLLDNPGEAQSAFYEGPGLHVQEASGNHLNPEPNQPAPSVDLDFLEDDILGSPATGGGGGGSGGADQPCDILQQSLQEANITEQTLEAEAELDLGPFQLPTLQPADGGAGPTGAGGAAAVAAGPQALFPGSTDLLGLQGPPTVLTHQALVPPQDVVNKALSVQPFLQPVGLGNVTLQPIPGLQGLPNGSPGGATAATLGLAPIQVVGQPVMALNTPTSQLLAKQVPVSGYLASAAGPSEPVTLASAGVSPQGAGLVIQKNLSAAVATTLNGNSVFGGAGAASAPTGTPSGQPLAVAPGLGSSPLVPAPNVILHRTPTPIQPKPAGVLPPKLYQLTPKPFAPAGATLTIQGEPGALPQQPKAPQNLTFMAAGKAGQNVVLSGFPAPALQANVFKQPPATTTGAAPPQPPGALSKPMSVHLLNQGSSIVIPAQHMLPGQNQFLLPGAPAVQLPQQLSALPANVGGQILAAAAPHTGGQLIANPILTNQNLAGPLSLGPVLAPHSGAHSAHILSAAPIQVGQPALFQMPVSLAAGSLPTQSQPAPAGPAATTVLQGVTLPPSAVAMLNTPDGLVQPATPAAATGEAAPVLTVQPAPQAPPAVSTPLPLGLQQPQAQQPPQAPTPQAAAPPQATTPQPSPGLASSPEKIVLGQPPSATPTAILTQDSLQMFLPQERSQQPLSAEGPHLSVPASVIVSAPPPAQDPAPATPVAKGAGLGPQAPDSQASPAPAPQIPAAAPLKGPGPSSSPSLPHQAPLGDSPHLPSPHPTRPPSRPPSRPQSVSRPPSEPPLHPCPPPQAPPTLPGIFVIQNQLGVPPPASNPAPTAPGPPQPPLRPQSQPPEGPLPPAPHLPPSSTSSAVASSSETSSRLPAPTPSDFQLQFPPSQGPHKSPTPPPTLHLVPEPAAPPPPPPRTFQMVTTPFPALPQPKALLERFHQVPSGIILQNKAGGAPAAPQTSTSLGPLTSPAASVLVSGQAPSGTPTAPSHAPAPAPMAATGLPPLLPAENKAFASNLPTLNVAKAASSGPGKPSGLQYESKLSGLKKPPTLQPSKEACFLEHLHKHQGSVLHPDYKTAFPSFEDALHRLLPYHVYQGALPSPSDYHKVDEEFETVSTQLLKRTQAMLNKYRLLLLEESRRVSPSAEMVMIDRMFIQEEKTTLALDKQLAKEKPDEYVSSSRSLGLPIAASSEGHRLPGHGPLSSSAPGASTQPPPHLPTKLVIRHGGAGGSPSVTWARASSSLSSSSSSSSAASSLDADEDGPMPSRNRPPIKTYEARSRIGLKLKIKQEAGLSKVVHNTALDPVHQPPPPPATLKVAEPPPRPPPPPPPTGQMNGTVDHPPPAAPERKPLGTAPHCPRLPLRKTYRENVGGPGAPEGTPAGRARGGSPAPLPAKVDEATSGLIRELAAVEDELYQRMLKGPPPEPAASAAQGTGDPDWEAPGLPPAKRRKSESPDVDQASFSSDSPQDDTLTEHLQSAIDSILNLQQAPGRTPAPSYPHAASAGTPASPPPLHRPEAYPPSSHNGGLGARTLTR
# UniProt Q06187, sequence (Q06187 whole entry, looked up): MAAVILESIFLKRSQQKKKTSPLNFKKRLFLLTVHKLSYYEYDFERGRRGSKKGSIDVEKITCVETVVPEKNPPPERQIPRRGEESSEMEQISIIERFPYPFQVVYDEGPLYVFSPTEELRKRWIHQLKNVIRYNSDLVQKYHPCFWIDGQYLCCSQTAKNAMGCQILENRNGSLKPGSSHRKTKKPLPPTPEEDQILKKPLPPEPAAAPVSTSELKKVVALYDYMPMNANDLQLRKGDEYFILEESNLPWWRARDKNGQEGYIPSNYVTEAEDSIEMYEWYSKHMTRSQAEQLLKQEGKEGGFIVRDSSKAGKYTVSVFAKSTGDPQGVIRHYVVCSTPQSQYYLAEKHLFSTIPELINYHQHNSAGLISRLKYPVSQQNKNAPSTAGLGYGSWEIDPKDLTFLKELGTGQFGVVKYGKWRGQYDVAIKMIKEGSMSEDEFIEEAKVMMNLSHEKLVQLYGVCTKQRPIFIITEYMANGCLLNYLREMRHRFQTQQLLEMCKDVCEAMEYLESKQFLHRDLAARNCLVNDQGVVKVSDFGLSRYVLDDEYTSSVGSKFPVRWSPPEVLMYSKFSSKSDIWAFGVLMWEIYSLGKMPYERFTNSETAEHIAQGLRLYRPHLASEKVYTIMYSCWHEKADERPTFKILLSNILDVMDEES
# UniProt O76039, sequence (O76039 whole entry, looked up): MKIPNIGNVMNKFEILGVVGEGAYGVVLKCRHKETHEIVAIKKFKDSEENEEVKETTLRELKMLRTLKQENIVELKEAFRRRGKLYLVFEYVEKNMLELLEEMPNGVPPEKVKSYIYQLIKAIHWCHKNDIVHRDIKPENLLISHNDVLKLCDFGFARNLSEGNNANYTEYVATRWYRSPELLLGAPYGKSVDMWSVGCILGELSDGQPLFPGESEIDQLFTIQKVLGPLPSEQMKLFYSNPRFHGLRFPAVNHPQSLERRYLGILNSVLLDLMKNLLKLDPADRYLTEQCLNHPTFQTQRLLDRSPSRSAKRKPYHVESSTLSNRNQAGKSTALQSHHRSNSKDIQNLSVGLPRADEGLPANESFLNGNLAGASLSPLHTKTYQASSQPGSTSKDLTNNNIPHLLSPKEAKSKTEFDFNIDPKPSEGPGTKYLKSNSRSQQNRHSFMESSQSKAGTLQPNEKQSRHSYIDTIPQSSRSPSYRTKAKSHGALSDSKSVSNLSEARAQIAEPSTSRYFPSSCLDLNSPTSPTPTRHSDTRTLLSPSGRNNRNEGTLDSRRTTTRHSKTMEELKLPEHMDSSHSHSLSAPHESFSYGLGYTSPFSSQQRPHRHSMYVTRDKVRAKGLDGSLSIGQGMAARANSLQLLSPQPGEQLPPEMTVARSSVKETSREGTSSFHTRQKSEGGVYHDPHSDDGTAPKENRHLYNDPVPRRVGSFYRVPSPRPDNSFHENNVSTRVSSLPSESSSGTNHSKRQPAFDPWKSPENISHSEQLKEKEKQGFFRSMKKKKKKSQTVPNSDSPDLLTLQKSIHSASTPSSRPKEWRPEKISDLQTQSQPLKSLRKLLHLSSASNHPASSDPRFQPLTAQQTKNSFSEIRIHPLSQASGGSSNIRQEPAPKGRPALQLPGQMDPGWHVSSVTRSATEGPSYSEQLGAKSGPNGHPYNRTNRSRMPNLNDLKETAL
# UniProt O60566, sequence (O60566 whole entry, looked up): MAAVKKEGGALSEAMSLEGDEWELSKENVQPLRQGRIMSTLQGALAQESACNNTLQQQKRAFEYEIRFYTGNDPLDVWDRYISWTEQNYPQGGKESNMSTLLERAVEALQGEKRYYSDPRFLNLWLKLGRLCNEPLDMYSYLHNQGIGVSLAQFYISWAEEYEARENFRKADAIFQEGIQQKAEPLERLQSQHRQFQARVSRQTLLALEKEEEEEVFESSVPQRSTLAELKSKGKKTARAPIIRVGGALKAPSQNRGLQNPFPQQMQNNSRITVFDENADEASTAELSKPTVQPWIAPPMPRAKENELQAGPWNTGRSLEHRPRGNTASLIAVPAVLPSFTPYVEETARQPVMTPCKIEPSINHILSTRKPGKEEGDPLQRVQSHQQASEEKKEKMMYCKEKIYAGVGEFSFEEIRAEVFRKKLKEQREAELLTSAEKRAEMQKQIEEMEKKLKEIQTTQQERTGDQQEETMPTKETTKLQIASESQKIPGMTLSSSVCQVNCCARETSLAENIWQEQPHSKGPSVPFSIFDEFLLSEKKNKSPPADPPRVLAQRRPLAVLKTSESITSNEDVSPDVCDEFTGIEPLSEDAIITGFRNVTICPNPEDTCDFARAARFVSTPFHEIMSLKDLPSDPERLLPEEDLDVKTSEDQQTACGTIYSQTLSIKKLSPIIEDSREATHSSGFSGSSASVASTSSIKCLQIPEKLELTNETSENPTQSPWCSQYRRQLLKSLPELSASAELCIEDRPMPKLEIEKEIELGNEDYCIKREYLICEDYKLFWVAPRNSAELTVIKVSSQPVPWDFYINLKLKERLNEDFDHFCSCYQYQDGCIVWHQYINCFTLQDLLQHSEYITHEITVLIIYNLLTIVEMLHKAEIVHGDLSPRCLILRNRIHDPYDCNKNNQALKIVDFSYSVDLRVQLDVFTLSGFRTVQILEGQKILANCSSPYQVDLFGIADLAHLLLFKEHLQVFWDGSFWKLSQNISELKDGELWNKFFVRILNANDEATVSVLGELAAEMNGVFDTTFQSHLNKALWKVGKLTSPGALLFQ
# UniProt P18859, sequence (P18859 whole entry, looked up): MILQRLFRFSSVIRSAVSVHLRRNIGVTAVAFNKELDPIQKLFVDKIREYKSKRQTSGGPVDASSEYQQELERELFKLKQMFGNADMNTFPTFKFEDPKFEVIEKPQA
# UniProt Q8TAP6, sequence (Q8TAP6 whole entry, looked up): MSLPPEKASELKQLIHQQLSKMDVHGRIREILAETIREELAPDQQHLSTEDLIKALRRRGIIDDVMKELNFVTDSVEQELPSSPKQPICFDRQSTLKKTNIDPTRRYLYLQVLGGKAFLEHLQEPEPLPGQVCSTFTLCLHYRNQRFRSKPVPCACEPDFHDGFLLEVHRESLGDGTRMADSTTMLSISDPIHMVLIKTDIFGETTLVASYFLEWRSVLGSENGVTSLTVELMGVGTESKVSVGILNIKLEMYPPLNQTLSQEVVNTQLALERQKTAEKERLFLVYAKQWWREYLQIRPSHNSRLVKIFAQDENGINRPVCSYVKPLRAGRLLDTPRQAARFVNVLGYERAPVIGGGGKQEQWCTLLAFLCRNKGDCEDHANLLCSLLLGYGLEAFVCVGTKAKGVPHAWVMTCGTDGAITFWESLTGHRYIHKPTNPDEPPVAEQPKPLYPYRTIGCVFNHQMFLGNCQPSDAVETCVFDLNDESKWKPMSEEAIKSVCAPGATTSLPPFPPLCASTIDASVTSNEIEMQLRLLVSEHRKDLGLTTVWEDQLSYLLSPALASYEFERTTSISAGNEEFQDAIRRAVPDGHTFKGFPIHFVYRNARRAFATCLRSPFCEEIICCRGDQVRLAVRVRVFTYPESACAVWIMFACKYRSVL
Target,log2 fold change (lapatinib),log2 fold change (pictilisib),log2 fold change (crizotinib),log2 fold change [1],log2 fold change (duvelisib),log2 fold change (gandotinib),log2 fold change (tozasertib),log2 fold change (doramapimod),log2 fold change (bafetinib),log2 fold change [2]
CDKN1B (UniProt P46527),0.083,-0.043,0.139,0.047,-0.06,-0.161,-0.005,-0.04,-0.106,-0.059
CALB2 (UniProt P22676),0.009,-0.07,0.01,-0.041,0.031,0.092,0.056,0.003,0.082,-0.007
ATP13A1 (UniProt Q9HD20),-0.115,-0.011,0.123,0.047,-0.004,-0.073,0.068,-0.053,-0.033,0.043
CCDC32 isoform 2 (UniProt Q9BV29),0.04,0.02,-0.021,-0.195,0.024,0.025,0.062,0.007,-0.087,0.085
BRAT1 (UniProt Q6PJG6),0.026,-0.013,-0.103,0,-0.001,-0.1,0.017,0.052,-0.014,0.038
ATXN2 (UniProt Q99700),0.006,-0.042,0.028,0.019,0.025,0.001,0.011,0.017,-0.012,-0.006
ATE1 isoform 2 (UniProt O95260),0.021,-0.058,0.024,-0.089,-0.051,0.076,-0.003,-0.071,-0.093,0.029
ATG4B (UniProt Q9Y4P1),0.012,-0.042,-0.087,0.114,0.01,-0.128,-0.013,0.004,-0.008,-0.059
BCL2L12 (UniProt Q9HB09),0.164,-0.184,0.01,0.045,0.009,-0.003,-0.056,-0.016,-0.296,0.057
ATP5PF isoform 2 (UniProt P18859),0.04,-0.088,0.054,0.591 (active),-0.021,-0.185,-0.018,-0.083,0.221,-0.19
CDK5RAP3 isoform 4 (UniProt Q96JB5),-0.013,-0.028,-0.054,-0.231 (active),-0.002,0.173,0.019,0.017,-0.02,0.211
CDKN1C (UniProt P49918),0.027,-0.033,0.105,-0.025,-0.035,-0.046,-0.095,-0.045,0.049,0.071
BUB1B isoform 3 (UniProt O60566),0.009,-0.038,-0.059,0.007,0.024,-0.04,-0.01,0.019,-0.029,0.035
CHD4 isoform 2 (UniProt Q14839),0.003,-0.004,-0.007,-0.05,-0.038,0.005,0.011,0.021,-0.05,0.05
CHCHD7 isoform 4 (UniProt Q9BUK0),0.079,0.06,-0.052,-0.382 (active),-0.01,0.266,-0.077,0.026,-0.001,0.187
CARD9 (UniProt Q9H257),-0.048,-0.035,-0.053,-0.016,-0.009,-0.032,0.022,0.032,-0.145,0.03
CAPN15 (UniProt O75808),0.063,-0.046,-0.047,0.004,-0.022,-0.033,0.042,0.106,-0.003,-0.01
CCDC22 (UniProt O60826),-0.002,-0.017,-0.036,-0.014,-0.016,-0.056,0.03,0.023,-0.035,-0.005
CAMK2B (UniProt Q13554),0.024,0.053,,-0.045,-0.011,0.072,-0.046,-0.03,0.003,0.055
BTRC (UniProt Q9Y297),0.01,-0.008,,0.018,,0.073,-0.01,,-0.027,0.065

Target,log2 fold change (lapatinib),log2 fold change (pictilisib),log2 fold change (crizotinib),log2 fold change [1],log2 fold change (duvelisib),log2 fold change (gandotinib),log2 fold change (tozasertib),log2 fold change (doramapimod),log2 fold change (bafetinib),log2 fold change [2]
BAG4 (UniProt O95429),0.013,-0.174,0.06,-0.056,0.043,0.102,0.011,-0.043,-0.002,0.004
CCNA2 (UniProt P20248),-0.004,-0.029,-0.035,-0.092,0.019,0.091,-0.073,0.059,0.027,0.049
CCDC51 (UniProt Q96ER9),-0.038,-0.055,-0.01,0.259 (active),-0.034,-0.217 (active),0.007,-0.053,-0.106,-0.232
CASP7 isoform 3 (UniProt P55210),-0.055,0.037,-0.07,,0.009,,0.049,0.029,-0.054,
CHD1L (UniProt Q86WJ1),-0.037,-0.045,-0.115,-0.011,0.013,-0.062,0.052,0.128,-0.055,0.038
CARHSP1 (UniProt H3BNU9),-0.101,-0.186,,0.16,,-0.329,,,0,0.341
CARD11 (UniProt Q9BXL7),0.001,-0.287 (active),-0.018,-0.025,0.029,-0.035,-0.021,0.028,-0.059,0.038
ATE1 (UniProt O95260),-0.03,-0.047,-0.068,0.032,,-0.019,,0.043,-0.039,0.009
CEP295 isoform 3 (UniProt Q9C0D2),-0.038,0.057,0.004,-0.365 (active),,0.058,0.111,0.059,0.031,0.072
CHCHD1 (UniProt Q96BP2),0.025,0.001,-0.069,1.33 (active),0.052,-0.314,-0.016,0.039,0.003,-0.35 (active)
C18orf25 isoform 2 (UniProt Q96B23),-0.001,-0.235,,-0.017,0.017,0.061,0.001,,-0.025,-0.021
CDK8 (UniProt P49336),-0.035,-0.033,-0.032,0.129,-0.075,-0.065,,0.322,-0.043,0.119
CDK11A (UniProt Q9UQ88),0.104,-0.02,0.092,0.049,-0.003,0.122,,-0.072,-0.033,-0.093
BICRA (UniProt Q9NZM4),-0.099,0.052,-0.059,-0.027,0.105,0.171,,0.014,0.078,0.133
CHD3 isoform 3 (UniProt Q12873),-0.022,-0.02,0.009,0.014,-0.022,-0.013,-0.002,0.028,-0.047,0.033
CASP9 (UniProt P55211),0.003,0.011,-0.047,-0.036,0.036,-0.027,0.017,0.009,-0.069,0.082
CAMK1 (UniProt Q14012),-0.037,-0.058,-0.078,-0.145,-0.042,0.187,0.05,-0.006,-0.047,0.314 (active)
CAPNS1 (UniProt U3KPR7),-0.052,-0.083,,,,,,,-0.194,
BTK isoform 2 (UniProt Q06187),-0.015,-0.041,,-0.148,0.018,0.101,-0.012,0.031,-0.043,0.178
C3orf33 (UniProt Q6P1S2),0.09,0.059,-0.051,-0.541,0.101,0.14,,-0.025,-0.046,0.263

Target,log2 fold change (lapatinib),log2 fold change (pictilisib),log2 fold change (crizotinib),log2 fold change [1],log2 fold change (duvelisib),log2 fold change (gandotinib),log2 fold change (tozasertib),log2 fold change (doramapimod),log2 fold change (bafetinib),log2 fold change [2]
AURKA (UniProt O14965),-0.101,0.112,,-0.071,-0.006,1 (active),,-0.061,-0.09,-0.062
CAMKK2 (UniProt Q96RR4),-0.018,0.006,0.108,0.023,0.058,0.257 (active),-0.055,0.031,0.018,-0.056
C16orf70 (UniProt Q9BSU1),-0.002,-0.076,0.058,,-0.013,,0.018,0.116,-0.045,
ATP6V0A2 (UniProt Q9Y487),-0.07,-0.047,-0.016,-0.227 (active),0.026,0.108,0.004,0.023,-0.046,0.13
CBR1 (UniProt P16152),0.023,-0.027,0.043,-0.082,-0.037,0.001,0.003,-0.044,0.034,0.032
CBFA2T3 (UniProt O75081),0.041,-0.038,0.013,0.017,0.006,-0.001,-0.014,0.007,-0.007,0.05
C15orf41 (UniProt Q9Y2V0),-0.078,0.007,-0.033,0.03,0.059,0.002,0.102,-0.035,0.009,-0.017
C6orf120 (UniProt Q7Z4R8),-0.113,0.032,,-0.03,-0.036,-0.037,,,0.045,-0.169
CDC25C (UniProt P30307),-0.118,-0.025,,-0.049,-0.021,-0.109,0.03,-0.003,0.038,0.013
CCNH (UniProt P51946),0.005,-0.012,0.012,0.026,0.072,-0.002,0.013,0.037,-0.022,-0.023
CDC45 isoform 3 (UniProt O75419),-0.036,-0.014,-0.009,0.023,-0.007,-0.079,0,-0.002,-0.077,-0.018
CHCHD2 (UniProt Q9Y6H1),0.035,0,0.119,0.044,-0.008,0.021,0.102,-0.021,0.288,-0.138
CEP76 (UniProt Q8TAP6),-0.031,-0.073,-0.106,-0.063,0.141,0.007,0.079,0.085,-0.115,0.027
ATF7IP2 (UniProt Q5U623),-0.03,0.05,-0.215,0.05,,0.027,,0.073,-0.023,-0.155
CDK2 (UniProt P24941),-0.026,0.028,0,,-0.026,0.403 (active),0.008,0.004,0.042,-0.001
BLM (UniProt P54132),-0.007,-0.068,-0.003,0.192,0.018,-0.267 (active),0.057,0.018,-0.049,-0.251
CASC1 (UniProt Q6TDU7),,-0.06,,-0.175,,0.058,,,0.953,0.095
CDKL5 (UniProt O76039),-0.207,,-0.167,-0.128,0.073,0.537,0.024,-0.057,,-0.073
CDK17 isoform 2 (UniProt Q00537),,-0.008,0.026,0.096,-0.04,0.042,-0.113,0.15,-0.033,-0.359
